This is a sample that favours compounds with a hit; in the whole collection about 2.8% have one here.
POLH inh – DNA polymerase eta (human) inhibition; Potency, µM (series often up to 114 µM), without a hit: top-dose activity change, negative = inhibition, usual class: inhibitors; recombinant Pol eta, fluorescent DNA replication assay; Q9Y253; AID 588591; 1.2% of 390,000 active; also: potency is read from the fitted curve at half-maximal effect; % is scaled to controls: 0 for no effect and ±100 for the full control effect
Target sequence (Q9Y253 whole entry, looked up): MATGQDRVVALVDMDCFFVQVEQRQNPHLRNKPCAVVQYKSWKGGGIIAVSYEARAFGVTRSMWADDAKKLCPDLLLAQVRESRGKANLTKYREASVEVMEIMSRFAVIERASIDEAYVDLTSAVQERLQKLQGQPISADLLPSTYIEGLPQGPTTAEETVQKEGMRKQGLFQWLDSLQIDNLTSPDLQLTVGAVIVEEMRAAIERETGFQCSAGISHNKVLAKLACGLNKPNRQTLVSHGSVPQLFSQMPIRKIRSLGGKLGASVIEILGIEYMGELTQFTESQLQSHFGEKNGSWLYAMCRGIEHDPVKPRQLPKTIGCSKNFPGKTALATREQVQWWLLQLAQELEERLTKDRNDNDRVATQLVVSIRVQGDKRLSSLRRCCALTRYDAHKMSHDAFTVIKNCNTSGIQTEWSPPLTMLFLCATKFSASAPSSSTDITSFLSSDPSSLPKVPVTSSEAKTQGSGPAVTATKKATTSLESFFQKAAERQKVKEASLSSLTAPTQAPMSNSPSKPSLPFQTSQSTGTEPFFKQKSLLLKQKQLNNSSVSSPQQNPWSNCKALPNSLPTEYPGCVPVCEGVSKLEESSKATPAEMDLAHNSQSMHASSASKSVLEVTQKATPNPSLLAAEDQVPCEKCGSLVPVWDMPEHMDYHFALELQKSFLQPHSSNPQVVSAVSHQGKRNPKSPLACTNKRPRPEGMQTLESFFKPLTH
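Pol eta (10 nM) was preincubated with compounds for 15 min at room temperature, after which fluorescent replication substrate (50 nM final) was added to start the reaction. Fluorescence was read kinetically at 0 and 10 min.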
POLI inh – inhibitors of human DNA polymerase iota | Potency, µM (top dose mostly 115 µM), for the others: at the top dose activity, negative = inhibition, hits mostly inhibitors | Pol iota fluorescent replication assay, 10 min | 1% of 390,000 active; also: potency is read from the fitted curve at half-maximal effect
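Fluorescent replication assay read twice, at 0 min and 10 min after adding 50 nM (final) substrate. Enzyme (10 nM) and compounds were first incubated 15 min at room temperature; enzyme-free buffer wells were negative controls.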
POLK inh – inhibitors of human DNA polymerase kappa; Q9UBT6; purified Pol kappa, fluorescent DNA synthesis assay, 10 min; Potency, µM (highest dose often 107 µM), for the others: at the highest dose activity, negative = inhibition, actives largely listed as inhibitors; 0.53% of 400,000 active; AID 588579; also: potency is read from the fitted curve at half-maximal effect; % is scaled to controls: 0 for no effect and ±100 for the full control effect
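Fluorescent qHTS in 1536-well format: enzyme (10 nM) and compound sat 15 min at room temperature before 50 nM substrate (final) was added. Signal taken at 0 and 10 min; no-enzyme buffer wells were negative controls.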
POLB inh – blocks human DNA polymerase beta activity; P06746; Pol beta primer extension/strand displacement, fluorescence kinetic; Potency, µM (top dose mostly 114 µM), for the others: top-dose activity change, negative = inhibition, actives largely listed as inhibitors; 1.3% of 340,000 active; AID 485314; also: potency is read from the fitted curve at half-maximal effect; % is scaled to controls: 0 for no effect and ±100 for the full control effect
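Kinetic readout of DNA synthesis with strand displacement by Pol beta. Compound and 10 nM enzyme sit 15 min at room temperature; 50 nM substrate starts the reaction, read immediately and at 10 min.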
PI5P4Ka inh – PI5P4K alpha (human) kinase inhibition. PI5P4Kalpha enzyme, ADP-Glo luminescence, 60 min; active compounds read low. max response, %. 1.2% of 330,000 active. AID 652105; active = max response of -50% or lower; inconclusive = between -30% and -50%; inactive = -30% or higher; also: value at the top dose of about 77 µM; % is scaled to controls: 0 for no effect and ±100 for the full control effect
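ADP-Glo luminescence end-point read after a 60 min room-temperature kinase reaction of PI5P4Kalpha plus substrate, initiated with ATP at 5 microM final. Buffer: 0.038 M HEPES pH 7.4, EGTA, 0.1% CHAPS, 5% DMSO.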
WRN inhibitor – blocks human WRN helicase; Q14191; 0.46% of 360,000 active; WRN helicase unwinding, fluorescent forked duplex, kinetic; Potency, µM (top dose mostly 114 µM), for inactives: at the top dose activity change, negative = inhibition, actives largely listed as inhibitors; also: potency is read from the fitted curve at half-maximal effect; % is scaled to controls: 0 for no effect and ±100 for the full control effect; nearly all actives have a fitted effect of over 55% in size
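Screening of the MLSMR collection measured strand separation of a quenched forked DNA duplex (100 nM) by 20 nM WRN with 2 mM ATP, all final. Compounds were preincubated with enzyme 15 min at room temperature.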
* = called active by the depositor; ? = inconclusive; / = no result shown; [ ] = remark or other dose. Unless noted, calls follow the shape of the dose curve; as a rule, active = well fitted curve in the direction sought with a large enough effect; inconclusive = small, poorly fitted or top-dose-only effect, or another doubt; inactive = no such curve, though single readings can be large; an effect the other way counts as inactive or inconclusive.

SMILES	POLH inh	POLI inh	POLK inh	POLB inh	PI5P4Ka inh	WRN inhibitor
CCCCC(=O)N/N=C/c1c(O)n(Cc2ccc(F)cc2)c(=O)[nH]c1=O	-10%	122%	-1%	21%	-17	-35%
C/C=C(\C)C(=O)OC1C(C)=C2C(C1OC(=O)CCCCC)C(C)(OC(C)=O)CC(OC(=O)CCC)C1(O)C2OC(=O)C1(C)O (configuration not stated)	/	/	/	25µM*	/	/
Cc1cc(C)cc(N2C(=O)/C(=C\c3ccc(N4CCN(C)CC4)o3)C(=O)NC2=S)c1	-24%	32µM*	-9%	-20%	-9	-19%
C[C@H](NC(=O)[C@@H](N)Cc1ccc(O)cc1)C(=O)N[C@@H](Cc1ccccc1)C(=O)N[C@@H](Cc1ccccc1)C(N)=O	/	/	-1%[19.4 µM]	/	/	/
COc1cccc(N=Cc2c(O)n(Cc3ccco3)c(=O)[nH]c2=O)c1	-7%	?	-24%	41%	-23	-2%
O=[N+]([O-])c1ccc(N2CCCC2)c(F)c1Br	-14%	?	-4%	42%	0	3%
O=C(O)c1ccc2c(c1)C1C(Cl)C(Sc3ccccc3[N+](=O)[O-])CC1C(c1cccc([N+](=O)[O-])c1)N2 (configuration not stated)	22µM*	?	50µM*	?	?	?
Cc1occc1C(=O)Nc1ccccc1	/	/	18%[60.1 µM]	/	/	/
COc1ccc(CNC(=O)C2CCN(c3nc(OC)nc(OC)n3)CC2)cc1	-4%	89µM*	-1%	38%	/	-17%
CN(C)c1ccc(C=C2C(=O)NC(=O)NC2=O)cc1	-3%	?	4%	/	?	-28%
N=C(N)c1ccc(-c2ccc(-c3ccc(C(=N)N)cc3)o2)cc1	/	10µM*	13µM*	/	/	/
C[N+]1=C2CCCCCN2C(O)(c2ccccc2)C1 (configuration not stated)	-7%	24%	0%	-3%	/	3%
CCN1C(=O)CC(=O)N(CC)C1=S	-6%	/	/	/	-55*	?
O=C(/C=C\c1ccc(Cl)cc1)N[C@@]12CCC(=O)[C@@H]3Oc4c(O)ccc5c4[C@@]31CCN(CC1CC1)[C@@H]2C5	/	/	-6%[19.4 µM]	/	/	/
NC(=O)c1cn(C2CCCCC2)c2ccccc2c1=O	-3%	18%	4%	0%	1	-3%
C=CCc1cc(C=C2C(=O)NC(=O)NC2=O)cc(OC)c1OCc1ccc(C(=O)O)cc1	50µM*	?	-20%	?	-62*	-11%
COc1ccc(NS(=O)(=O)c2cc(N=Nc3c(O)[nH]c(=O)[nH]c3=O)ccc2Cl)cc1	-10%	53%	-34%	/	-9	?
CC(C)(C)c1cc(C=C(C#N)C#N)cc(C(C)(C)C)c1O	-15%	1%	2%[60.1 µM]	10%[57.1 µM]	1	-6%
COc1ccccc1NC(=O)c1oc2ccccc2c1NC(=O)COc1cccc(C)c1	-8%	30%	3%	33%	/	/
O=C1NC(=O)C(=Cc2ccc3ccccc3c2)C(=O)N1	13%	?	-14%	2%	-79*	-25%
COc1ccccc1-n1c(O)c(/C=N/NC(=S)Nc2ccccc2)c(=O)[nH]c1=S	-6%	?	-18%	1%	-61*	0%
COC(C(=O)C(O)C(C)O)C1Cc2cc3cc(OC4CC(OC5CC(O)C(OC)C(C)O5)C(OC(C)=O)C(C)O4)c(C)c(O)c3c(O)c2C(=O)C1OC1CC(OC2CC(OC3CC(C)(O)C(OC(C)=O)C(C)O3)C(O)C(C)O2)C(O)C(C)O1 (configuration not stated)	/	/	21µM*	/	/	/
CCOc1cc(C=C2C(=O)NC(=O)NC2=O)ccc1OS(=O)(=O)c1ccccc1	-8%	-63%	-27%	8%	-63*	45µM*
ClCCN(CCCl)c1ccc(/C=C/c2ccnc3ccccc23)cc1	/	-12%	-16%	/	/	/
COc1ccc(CCNc2nc3c(c(=O)n(C)c(=O)n3C)n2Cc2ccc(F)cc2)cc1OC	-21%	31%	-6%	3%	/	/
SMILES	POLH inh	POLI inh	POLK inh	POLB inh	PI5P4Ka inh	WRN inhibitor
CN1C(=O)[C@]23CC4=CC=C[C@H](O)[C@H]4N2C(=O)[C@@]1(CO)SS3	/	/	3%[60.1 µM]	/	/	/
OC(c1ccc(Cl)cc1)(c1cncnc1)c1ccccc1Cl (configuration not stated)	/	/	11%[60.1 µM]	/	/	/
CCC1(C)CC(C(N)=S)CCO1 (configuration not stated)	-15%	?	4%	-1%	-8	?
O=C(c1ccccc1)c1ccc2nc(N3CCN(c4ccc(F)cc4)CC3)c3nncn3c2c1	-8%	0%	1%	35%	/	/
CN1CC[C@@]2(c3cccc(O)c3)Cc3nc4ccccc4cc3C[C@H]2C1	/	/	-4%[19.4 µM]	/	/	/
COc1cc2c(cc1O)C[C@H]1NCCc3cc4c(c-2c31)OCO4	?	14µM*	?	40µM*	-11	?
O=C1NC(=O)C(=Cc2coc3ccc(O)cc3c2=O)C(=O)N1	?	?	0%	18%	-73*	-14%
COC(=O)c1ccc(N=C(c2ccccc2)c2c(O)n(C)c(=O)n(C)c2=O)cc1	0%	32µM*	-15%	10%	-5	3%
CCOc1ccc(C(=O)N2CCC(c3noc(-c4ccc(S(=O)(=O)N5CCCC5)cc4)n3)CC2)cc1	-23%	29%	-3%	22%	/	/
O=c1cccc2n1CC1CC2CN(CCO)C1 (configuration not stated)	/	/	-10%[19.4 µM]	/	/	/
O=C1NC(=O)C(=Cc2cc(Cl)ccc2OCc2ccc(C(=O)O)cc2)C(=O)N1	-9%	?	-45%	6%	-71*	-9%
Cc1ccc(/C=C2\C(=O)NC(=O)N(CCc3ccc(F)cc3)C2=O)o1	-14%	?	-31%	-11%	-53*	-36%
O=C(O)c1cccc2c1NC(c1cccc([N+](=O)[O-])c1)C1CC(Sc3ccccc3[N+](=O)[O-])C(Cl)C21 (configuration not stated)	32µM*	?	?	?	-23	-32%
COC(=O)C1=Nc2ccccc2/C1=C\c1c(O)n(-c2cc(OC)ccc2OC)c(=O)[nH]c1=O	?	-8%	-20%	-21%	-66*	50µM*
O=C(N/N=C/c1c(O)n(CCc2ccccc2)c(=O)[nH]c1=O)c1ccccc1	-21%	153%	-4%	?	-77*	-33%
CCC(=O)Nc1ccccc1	-7%	6%	-2%	24%	-4	1%
COc1ccc(CC(=O)NC(=S)NNC(=O)COc2c(C)cccc2C)cc1	1%	18%	-20%	-10%	-22	?
CNCCc1ccc(O)c(O)c1	-6%[57.1 µM]	89µM*	?	0%[57.1 µM]	3	10%
Cc1ccc(OCCOc2cccc(C=C3C(=O)NC(=O)NC3=O)c2)cc1	6%	?	-10%	?	-78*	-33%

Screens deposited in PubChem BioAssay by National Center for Advancing Translational Sciences (NCATS).
